Experimental data published in the supplement of paper PMC8728848.
This excerpt belongs to a sample that is enriched for the strongest signals.

B1: ASA (Allium sativum) (protein)
chain: KAHEKERMGRNTPSAKLMSIAAVAAILTILASTCMARNLLTNGEGLYAGQSLNVEPYHFIMQEDCNLVLYDHSTAVWATNTDIPGKKECRAVLQSDGNFVVYDADGRPLWASHSVRGNGNYVLVLQEDGNVVIYGSDIWSTGTYVKAARGPVVVAMNGTVDGGSLIRPVIVNKNHVPVIRKVGTLSRNILRNDEGLYAGQSLDVEPYHFIMHEDCNLVLYDHSTAVWASNTDIPGKKGCKAVLQSDGNFVVYDAEGRSLWASHSVRGNGNYVLVLQEDGNVVIYGSDIWSTDTYRKSARGPVIRKVGTLAGAA
B2: CVNH0 (Neurospora crassa), Q7S6U4 (protein)
chain: GSHIGPYMSFHVTAEDARIEVRDNRTILFARLRREDGEWNDASYELDQIIGNNDGHFQWGGQNFTETAEDIRFHPKEGAAEQPILRARLRDCNGEFHDRDVNLTEIVENVNGEFQAKF

Assays:
Experiment in all cases: glycan array binding signal (z-score within array); higher = stronger binding
Settings in all cases: glycan notation: IUPAC condensed, linker removed
Fuc(a1-2)Gal = biological target: Fuc(a1-2)Gal
Method in brief: (§1)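 Negative Z-scores can be read as non-binding. The Z-score is calculated within each array and then averaged across arrays of one protein sequence at different concentrations or buffers and across linkers. Arrays, 3228 in all, were curated from the Consortium for Functional Glycomics database and kept only where the protein sequence was available.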

[1] = biological target: Fuc(a1-2)Gal(b1-4)[Fuc(a1-3)]GalNAc(b1-3)Gal(b1-4)[Fuc(a1-3)]GlcNAc(b1-3)Gal(b1-4)[Fuc(a1-3)]GalNAc
Method in brief: as §1

[2] = biological target: Fuc(a1-3)[Gal(b1-4)]GlcNAc(b1-4)Gal(b1-4)[Fuc(a1-3)]GlcNAc(b1-4)Gal(b1-4)[Fuc(a1-3)]GlcNAc
Method in brief: as §1

Gal(b1-3)GalNAc = biological target: Gal(b1-3)GalNAc
Method in brief: as §1

[3] = biological target: Gal(b1-3)GalNAc(b1-3)Gal(b1-4)GlcNAc
Method in brief: as §1

[4] = biological target: Gal(b1-3)[GlcNAc(b1-6)]GalNAc
Method in brief: as §1

[5] = biological target: Gal(b1-4)GlcNAc(b1-3)GalNAc
Method in brief: as §1

Gal4S6S(b1-4)GlcNAc = biological target: Gal4S6S(b1-4)GlcNAc
Method in brief: as §1

GalNAc(b1-4)GlcNAc = biological target: GalNAc(b1-4)GlcNAc
Method in brief: as §1

Glc(a1-6)Glc(a1-6)Glc = biological target: Glc(a1-6)Glc(a1-6)Glc
Method in brief: as §1

[6] = biological target: Man(a1-2)Man(a1-2)Man(a1-3)Man
Method in brief: as §1

[7] = biological target: Man(a1-2)Man(a1-3)[Man(a1-2)Man(a1-6)]Man
Method in brief: as §1

[8] = biological target: Man(a1-2)Man(a1-3)[Man(a1-3)[Man(a1-6)]Man(a1-6)]Man(b1-4)GlcNAc(b1-4)GlcNAc
Method in brief: as §1

[9] = biological target: Man(a1-3)[Man(a1-6)]Man(a1-6)[Man(a1-3)]Man(b1-4)GlcNAc(b1-4)GlcNAc
Method in brief: as §1

[10] = biological target: Man(a1-3)[Man(a1-6)]Man(b1-4)GlcNAc(b1-4)GlcNAc
Method in brief: as §1

[11] = biological target: Neu5Ac(a2-3)Gal(b1-3)GalNAc(b1-3)Gal(a1-4)Gal(b1-4)Glc
Method in brief: as §1

[12] = biological target: Neu5Ac(a2-3)[GalNAc(b1-4)]Gal(b1-4)GlcNAc
Method in brief: as §1

Neu5Gc(a2-3)Gal(b1-4)Glc = biological target: Neu5Gc(a2-3)Gal(b1-4)Glc
Method in brief: as §1

[13] = biological target: Fuc(a1-2)Gal(b1-3)GalNAc(b1-3)Gal(b1-4)Glc
Method in brief: as §1

[14] = biological target: Fuc(a1-2)[GalNAc(a1-3)]Gal
Method in brief: as §1

Gal(a1-2)Gal = biological target: Gal(a1-2)Gal
Method in brief: as §1

[15] = biological target: Gal(b1-4)GlcNAc(b1-3)Gal(b1-4)GlcNAc
Method in brief: as §1

[16] = biological target: Gal(b1-4)GlcNAc(b1-3)Gal(b1-4)[Fuc(a1-3)]GlcNAc(b1-3)Gal(b1-4)[Fuc(a1-3)]GlcNAc
Method in brief: as §1

[17] = biological target: Gal(b1-4)GlcNAc(b1-6)[Gal(b1-3)]GlcNAc
Method in brief: as §1

Gal6S(b1-4)Glc6S = biological target: Gal6S(b1-4)Glc6S
Method in brief: as §1

Glc(a1-4)Glc = biological target: Glc(a1-4)Glc
Method in brief: as §1

Kdn(a2-3)Gal(b1-3)GlcNAc = biological target: Kdn(a2-3)Gal(b1-3)GlcNAc
Method in brief: as §1

[18] = biological target: Man(a1-2)Man(a1-2)Man(a1-3)[Man(a1-2)Man(a1-3)[Man(a1-2)Man(a1-6)]Man(a1-6)]Man(b1-4)GlcNAc(b1-4)GlcNAc
Method in brief: as §1

[19] = biological target: Man(a1-2)Man(a1-2)Man(a1-6)[Man(a1-3)]Man
Method in brief: as §1

Neu5Ac(a2-3)Gal = biological target: Neu5Ac(a2-3)Gal
Method in brief: as §1

[20] = biological target: Neu5Ac(a2-3)Gal(b1-3)GlcNAc6S
Method in brief: as §1

[21] = biological target: Neu5Ac(a2-3)Gal(b1-3)[Neu5Ac(a2-3)Gal(b1-4)]GlcNAc
Method in brief: as §1

[22] = biological target: Neu5Ac(a2-3)Gal(b1-4)GlcNAc(b1-3)Gal(b1-4)GlcNAc
Method in brief: as §1

[23] = biological target: Neu5Ac(a2-3)Gal(b1-4)[Fuc(a1-3)]GlcNAc(b1-3)Gal(b1-4)[Fuc(a1-3)]GlcNAc(b1-3)Gal(b1-4)[Fuc(a1-3)]GlcNAc
Method in brief: as §1

[24] = biological target: Neu5Ac(a2-3)Gal(b1-4)[Fuc(a1-3)]GlcNAc6S
Method in brief: as §1

[25] = biological target: Neu5Ac(a2-6)Gal(b1-4)GlcNAc(b1-2)Man(a1-3)[Neu5Ac(a2-6)Gal(b1-4)GlcNAc(b1-2)Man(a1-6)]Man(b1-4)GlcNAc(b1-4)GlcNAc
Method in brief: as §1

[26] = biological target: Neu5Gc(a2-3)Gal(b1-3)GlcNAc
Method in brief: as §1

Binder	glycan array binding signal (z-score) (Fuc(a1-2)Gal)	glycan array binding signal (z-score) [1]	glycan array binding signal (z-score) [2]	glycan array binding signal (z-score) (Gal(b1-3)GalNAc)	glycan array binding signal (z-score) [3]	glycan array binding signal (z-score) [4]	glycan array binding signal (z-score) [5]	glycan array binding signal (z-score) (Gal4S6S(b1-4)GlcNAc)	glycan array binding signal (z-score) (GalNAc(b1-4)GlcNAc)	glycan array binding signal (z-score) (Glc(a1-6)Glc(a1-6)Glc)	glycan array binding signal (z-score) [6]	glycan array binding signal (z-score) [7]	glycan array binding signal (z-score) [8]	glycan array binding signal (z-score) [9]	glycan array binding signal (z-score) [10]	glycan array binding signal (z-score) [11]	glycan array binding signal (z-score) [12]	glycan array binding signal (z-score) (Neu5Gc(a2-3)Gal(b1-4)Glc)	glycan array binding signal (z-score) [13]	glycan array binding signal (z-score) [14]	glycan array binding signal (z-score) (Gal(a1-2)Gal)	glycan array binding signal (z-score) [15]	glycan array binding signal (z-score) [16]	glycan array binding signal (z-score) [17]	glycan array binding signal (z-score) (Gal6S(b1-4)Glc6S)	glycan array binding signal (z-score) (Glc(a1-4)Glc)	glycan array binding signal (z-score) (Kdn(a2-3)Gal(b1-3)GlcNAc)	glycan array binding signal (z-score) [18]	glycan array binding signal (z-score) [19]	glycan array binding signal (z-score) (Neu5Ac(a2-3)Gal)	glycan array binding signal (z-score) [20]	glycan array binding signal (z-score) [21]	glycan array binding signal (z-score) [22]	glycan array binding signal (z-score) [23]	glycan array binding signal (z-score) [24]	glycan array binding signal (z-score) [25]	glycan array binding signal (z-score) [26]
B1	-0.156	-0.081	-0.229	-0.222	-0.231	-0.211	-0.23	-0.222	-0.151	-0.228	6.7	2.2	6.08	5.45	6.64	-0.228	-0.172	-0.208																			
B2	-0.372											4.06	-0.376						3.75	-0.436	-0.423	-0.427	-0.186	-0.381	-0.362	-0.391	-0.44	3.89	3.68	-0.431	0.204	-0.411	-0.351	-0.226	-0.433	-0.408	-0.433
